From PubChem BioAssay (Tox21)
Records with an inconclusive call do not appear. A call without a number means that no potency is given here. Some compounds were tested as several samples or in several runs, with calls that do not always agree. Calls of active or inactive are those of the source. Unless noted, the call rests on the fitted dose curve; in most records, active means well fitted curve in the direction sought with a large enough effect in the repeat runs; inconclusive means weak or mixed curves; inactive means no such curve, though single readings can be large; an effect the other way counts as inactive or inconclusive.

Columns and labels:
[1] = target: Aryl hydrocarbon receptor (Homo sapiens) (UniProt P35869); assay: qHTS assay to identify small molecule that activate the aryl hydrocarbon receptor (AhR) signaling pathway (AID 743085); further: nearly all actives have a fitted effect of over 15% in size; further: potency means the concentration at half of the fitted maximal effect;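 on activation: HG2L7.5c1 human HepG2 liver cells with stably integrated DRE-driven firefly reporter; series mostly up to about 70 µM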
Sequence of Aryl hydrocarbon receptor (Homo sapiens) (P35869 whole entry, looked up): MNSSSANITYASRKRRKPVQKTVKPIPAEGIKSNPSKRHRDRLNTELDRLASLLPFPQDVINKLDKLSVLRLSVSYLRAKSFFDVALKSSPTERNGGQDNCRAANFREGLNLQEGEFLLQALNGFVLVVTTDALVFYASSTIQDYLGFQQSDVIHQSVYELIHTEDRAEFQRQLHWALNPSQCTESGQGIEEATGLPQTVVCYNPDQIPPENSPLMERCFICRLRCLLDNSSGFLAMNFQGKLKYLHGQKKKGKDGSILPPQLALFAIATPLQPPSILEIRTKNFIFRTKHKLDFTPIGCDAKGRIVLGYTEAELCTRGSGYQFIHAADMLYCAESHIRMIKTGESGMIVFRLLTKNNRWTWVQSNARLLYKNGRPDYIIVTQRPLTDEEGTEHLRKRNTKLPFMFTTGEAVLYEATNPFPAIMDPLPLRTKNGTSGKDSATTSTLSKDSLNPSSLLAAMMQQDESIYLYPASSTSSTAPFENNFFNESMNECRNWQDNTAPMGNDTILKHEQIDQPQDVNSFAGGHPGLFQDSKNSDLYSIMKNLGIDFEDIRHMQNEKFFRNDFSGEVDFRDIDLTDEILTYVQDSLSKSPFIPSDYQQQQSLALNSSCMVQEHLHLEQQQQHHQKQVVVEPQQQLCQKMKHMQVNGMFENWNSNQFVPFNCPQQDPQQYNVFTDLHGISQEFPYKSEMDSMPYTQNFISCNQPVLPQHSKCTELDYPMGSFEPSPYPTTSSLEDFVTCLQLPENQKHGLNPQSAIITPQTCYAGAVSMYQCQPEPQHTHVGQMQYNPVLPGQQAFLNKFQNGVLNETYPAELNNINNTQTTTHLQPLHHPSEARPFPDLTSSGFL
Procedure, shortened: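 AhR agonist activity is inferred from enhanced light output of a DRE-controlled firefly luciferase reporter in HepG2 cells, measured with ONE-Glo following 24 h treatment at 37C.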

[2] = qHTS assay to identify small molecule that activate the aryl hydrocarbon receptor (AhR) signaling pathway - cell viability counter screen (AID 743086);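 further: HepG2 liver cells carrying the AhR DRE luciferase reporter; series mostly up to about 70 µM; nearly all actives have a fitted effect of over 45% in size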
Procedure, shortened: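 HepG2-AhR-luc (HG2L7.5c1) cells, 4000/well, were preincubated 5 h at 37C, exposed to compound in qHTS format for 24 hr at 37C, then given CellTiter-Fluor for 30 min; viability was read as fluorescence in the reporter wells.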

[3] = target: Peroxisome proliferator-activated receptor gamma (Homo sapiens) (UniProt P37231); assay: qHTS assay to identify small molecule antagonists of the peroxisome proliferator-activated receptor gamma (PPARg) signaling pathway (AID 743191; calls by dose curve; further: series mostly up to about 63 µM; nearly all actives have a fitted effect of over 30% in size)
Sequence of Peroxisome proliferator-activated receptor gamma (Homo sapiens) (P37231 whole entry, looked up): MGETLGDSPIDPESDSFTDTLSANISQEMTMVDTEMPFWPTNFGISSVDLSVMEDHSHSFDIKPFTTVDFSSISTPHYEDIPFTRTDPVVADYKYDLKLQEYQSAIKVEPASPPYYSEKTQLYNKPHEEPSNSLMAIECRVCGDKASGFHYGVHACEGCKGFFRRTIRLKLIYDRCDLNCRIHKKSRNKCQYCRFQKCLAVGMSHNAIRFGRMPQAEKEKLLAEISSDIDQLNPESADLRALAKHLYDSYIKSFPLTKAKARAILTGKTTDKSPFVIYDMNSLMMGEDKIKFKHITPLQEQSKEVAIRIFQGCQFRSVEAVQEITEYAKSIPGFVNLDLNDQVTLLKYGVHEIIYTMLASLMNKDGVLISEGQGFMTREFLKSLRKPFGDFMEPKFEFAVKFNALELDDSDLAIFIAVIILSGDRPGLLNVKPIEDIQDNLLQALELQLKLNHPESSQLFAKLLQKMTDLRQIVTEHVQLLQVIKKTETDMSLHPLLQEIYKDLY
Procedure, shortened: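 GeneBLAzer PPARg UAS-bla HEK293H cells carrying a UAS-driven beta-lactamase reporter were plated at 3000 cells/well, preincubated 5 h at 37C, then given compound for 17 h at 37C; LiveBLAzer B/G FRET substrate was read after 1 h at room temperature.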

[4] = qHTS assay to identify small molecule antagonists of the peroxisome proliferator-activated receptor gamma (PPARg) signaling pathway - cell viability counter screen (AID 743194); details: Potency: co-treated with 50 nM rosiglitazone; further: nearly all actives have a fitted effect of over 55% in size
Procedure, shortened: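 PPARg-UAS-bla HEK293H cells were plated, rested 5 h at 37 C, then treated with compounds plus rosiglitazone (50 nM final) for 17 h at 37 C; viability was then read by CellTiter-Glo luminescence after 30 min at room temperature.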

[5] = qHTS assay for small molecule agonists of the antioxidant response element (ARE) signaling pathway (AID 743202; active means well fitted activation curve with a large enough effect in the signal ratio in the repeat runs, not every such curve was filed as active; the % refers to the signal ratio)
Procedure, shortened: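 Steps: seed ARE-bla HepG2 cells (2,000/well); incubate 5 h at 37 C; add compounds by pin tool; incubate 16 h at 37 C; add FRET substrate; read fluorescence after 2 h at RT.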

[6] = qHTS assay for small molecule agonists of the antioxidant response element (ARE) signaling pathway - cell viability counter screen (AID 743203; calls by dose curve; further: nearly all actives have a fitted effect of over 55% in size; further: potency means the concentration at half of the fitted maximal effect)
Procedure, shortened: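 Measured in the same wells as the beta-lactamase ARE reporter, this read-out is CellTiter-Glo luminescence from HepG2 ARE-bla cells given compounds for 16 hrs.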

[7] = qHTS assay for small molecule activators of the heat shock response signaling pathway (AID 743210; active means well fitted activation curve with a large enough effect in the signal ratio in the repeat runs, with a control signal flat, not every such curve was filed as active; the % refers to the signal ratio;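 further: HeLa cells with beta-lactamase reporter driven by heat shock elements; series mostly up to about 63 µM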)
Procedure, shortened: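 Activation of heat shock element-controlled beta-lactamase expression is measured in HeLa cells by LiveBLAzer FRET fluorescence, with compound exposure lasting 5 h at 37 C and substrate loading 2.5 h at room temperature.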

[8] = qHTS assay to identify small molecule agonists of the peroxisome proliferator-activated receptor delta (PPARd) signaling pathway - cell viability counter screen (AID 743211); further: nearly all actives have a fitted effect of over 55% in size
Procedure, shortened: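 qHTS cell viability: PPARd-bla HEK293H; 17 h cpd, 37C; CellTiter-Glo, luminescence at 30 min RT.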

[9] = qHTS assay for small molecule activators of the heat shock response signaling pathway - cell viability counter screen (AID 743209); further: nearly all actives have a fitted effect of over 50% in size
Procedure, shortened: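 Same-well multiplex: after 2.5 h room-temperature incubation with LiveBLAzer B/G substrate and fluorescence reading, CellTiter-Glo reagent was added to HSE-bla HeLa cells that had received compound for 5 h at 37 C; luminescence read after 30 min.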

[10] = target: Peroxisome proliferator-activated receptor gamma (Homo sapiens) (UniProt P37231); assay: qHTS assay to identify small molecule agonists of the peroxisome proliferator-activated receptor gamma (PPARg) signaling pathway (AID 743094; active means well fitted activation curve with a large enough effect in the signal ratio in the repeat runs, not every such curve was filed as active; the % refers to the signal ratio)
Procedure, shortened: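 Cell-based bla reporter, HEK293H background, PPARg-driven UAS. Pre-incubation 5 h, 37C, 5% CO2. Compound 17 h, 37C. Substrate 1 h RT; fluorescence.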

| Structure (SMILES) | Potency [1] | Potency [2] | Potency [3] | Potency [4] | Potency [5] | Potency [6] | Potency [7] | Potency [8] | Potency [9] | outcome [10] |
| --- | --- | --- | --- | --- | --- | --- | --- | --- | --- | --- |
| CCCC(C)(COC(N)=O)COC(N)=O | inactive | inactive | inactive | inactive | inactive | inactive | inactive | inactive | – | – |
| ClC(Cl)(Cl)Cl | inactive | inactive | inactive | inactive | inactive | inactive | – | inactive | inactive | – |
| COc1cc(CC(C)N)cc(OC)c1OC (stereo not drawn) | inactive | inactive | inactive | inactive | inactive | inactive | – | inactive | – | – |
| CN(C)C(=O)Oc1cc(OC(=O)N(C)C)cc(C(O)CNC(C)(C)C)c1 (stereo not drawn) | inactive | inactive | inactive | inactive | inactive | inactive | – | inactive | inactive | – |
| NC1(c2ccccc2)CCCCC1 | inactive | inactive | inactive | inactive | inactive | inactive | inactive | inactive | inactive | – |
| CN1C(=O)COc2c(C(=O)NC3CN4CCC3CC4)cc(Cl)cc21 (stereo not drawn) | inactive | inactive | inactive | inactive | – | inactive | inactive | inactive | inactive | – |
| C(COCC1CO1)OCC1CO1 (stereo not drawn) | inactive | inactive | inactive | inactive | – | inactive | – | inactive | inactive | – |
| CC(C)(O)C(Cl)(Cl)Cl | inactive | inactive | inactive | inactive | inactive | inactive | – | – | – | – |
| CC(C)NCC(O)c1ccc([N+](=O)[O-])cc1 (stereo not drawn) | inactive | inactive | inactive | inactive | inactive | inactive | inactive | – | inactive | – |
| N[C@@H](Cc1ccc(Oc2cc(I)c(O)c(I)c2)c(I)c1)C(=O)O | inactive | inactive | – | inactive | inactive | inactive | inactive | inactive | inactive | – |
| CN(C)C1CCCCC1 | inactive | inactive | – | – | inactive | inactive | – | inactive | inactive | inactive |
| NC(=O)OCCCc1ccccc1 | inactive | inactive | inactive | inactive | inactive | inactive | inactive | inactive | inactive | – |
| ClC1=C(Cl)C2(Cl)C(CBr)CC1(Cl)C2(Cl)Cl (stereo not drawn) | inactive | inactive | – | – | inactive | 54.5 µM (active) and inactive | inactive | inactive | – | inactive |
| O=C1CCCCC1Cl (stereo not drawn) | inactive | inactive | inactive | inactive | – | inactive | – | inactive | inactive | – |
| CS(=O)(=O)c1ccc(C(=O)C2C(=O)CCCC2=O)c(Cl)c1COCC(F)(F)F | inactive | inactive | inactive | inactive | inactive | inactive | – | inactive | inactive | – |
| COc1ccc(CN2CCNCC2)c(OC)c1OC | inactive | inactive | inactive | inactive | inactive | inactive | – | inactive | inactive | – |
| CCCCS(=O)(=O)Cl | inactive | inactive | inactive | inactive | – | inactive | inactive | inactive | – | – |
| CCCCCCCC(=O)Cl | inactive | inactive | inactive | inactive | inactive | inactive | inactive | inactive | inactive | – |
| CC(Cl)(Cl)Cl | inactive | inactive | inactive | inactive | inactive | inactive | inactive | inactive | inactive | – |
| O=C1CC(=O)NC(=O)N1 | inactive | inactive | inactive | inactive | inactive | inactive | – | inactive | inactive | – |
| O=C(Cl)OCc1ccccc1 | inactive | inactive | – | inactive | inactive | inactive | – | inactive | inactive | – |
| O=C(Cl)C(Cl)Cl | inactive | inactive | – | inactive | inactive | inactive | – | inactive | – | – |

| Structure (SMILES) | Potency [1] | Potency [2] | Potency [3] | Potency [4] | Potency [5] | Potency [6] | Potency [7] | Potency [8] | Potency [9] | outcome [10] |
| --- | --- | --- | --- | --- | --- | --- | --- | --- | --- | --- |
| O=C(NC(O)C(Cl)(Cl)Cl)NC(O)C(Cl)(Cl)Cl (stereo not drawn) | inactive | inactive | – | inactive | inactive | inactive | inactive | inactive | inactive | – |
| Cc1ccc(S(=O)(=O)N[C@@H](CCCCN)C(=O)CCl)cc1 | inactive | – | inactive | inactive | inactive | inactive | – | inactive | inactive | – |
| CC[C@@H](CO)NC(=O)[C@@H]1C=C2c3cccc4[nH]cc(c34)C[C@H]2N(C)C1 | inactive | inactive | – | inactive | inactive | inactive | – | inactive | inactive | – |
| Cl/C=C/CCl | – | inactive | inactive | inactive | inactive | inactive | inactive | inactive | inactive | inactive |
| CCCOC(=O)Cc1ccc(OCC(=O)N(CC)CC)c(OC)c1 | – | inactive | inactive | inactive | inactive | inactive | – | inactive | inactive | inactive |
| CCCCCCCCBr | inactive | inactive | – | inactive | inactive | inactive | inactive | inactive | inactive | – |
| Cc1ccc(-c2nc3ccc(C)cn3c2CC(=O)N(C)C)cc1 | – | inactive | inactive | inactive | inactive | inactive | inactive | inactive | inactive | inactive |
| CCC1(c2ccccc2)CCC(=O)NC1=O (stereo not drawn) | inactive | inactive | – | inactive | inactive | inactive | inactive | inactive | inactive | – |
| CC[C@H](O)C(C[C@H](C)N(C)C)(c1ccccc1)c1ccccc1 | inactive | – | – | inactive | – | inactive | inactive | inactive | inactive | inactive |
| CC(Cc1ccccc1)NCCn1cnc2c1c(=O)n(C)c(=O)n2C (stereo not drawn) | inactive | – | inactive | inactive | inactive | inactive | inactive | inactive | inactive | inactive |
| Cn1c(N)nc2c3cccnc3ccc21 | 4.61 µM (active) | – | – | inactive | inactive | inactive | inactive | inactive | inactive | inactive |
| COC1=CC(=O)O[C@@H](/C=C/c2ccccc2)C1 | inactive | inactive | – | inactive | – | inactive | – | inactive | inactive | – |
| CCCC(C)C1(CC)C(=O)N=C(S)NC1=O (stereo not drawn) | inactive | inactive | – | inactive | inactive | inactive | inactive | inactive | inactive | – |
| CCN(CCO)CCO | inactive | – | inactive | inactive | – | inactive | – | inactive | inactive | inactive |
| CC(C)(C)NC[C@H](O)c1ccc(O)cc1Cl | – | inactive | inactive | inactive | inactive | inactive | inactive | inactive | inactive | inactive |
| Oc1ccc2c3c1O[C@H]1[C@@H](O)C=C[C@H]4[C@@H](C2)NCC[C@@]341 | inactive | inactive | – | inactive | – | inactive | – | – | – | – |
| O=C/C=C/c1ccco1 | inactive | inactive | – | inactive | inactive | inactive | – | inactive | – | – |
| Cc1cc(OC(=O)N(C)C)nn1C(=O)N(C)C | inactive | inactive | – | – | inactive | inactive | inactive | inactive | inactive | – |
| N#CC(Br)(Br)C(N)=O | inactive | inactive | – | inactive | – | inactive | inactive | inactive | inactive | – |
| CCN[C@H](C)Cc1cccc(C(F)(F)F)c1 | inactive | – | inactive | inactive | – | inactive | inactive | inactive | inactive | inactive |
| CCN(CCO)CCn1c(Cc2ccccc2)nc2c1c(=O)n(C)c(=O)n2C | inactive | – | inactive | inactive | inactive | inactive | inactive | inactive | inactive | inactive |
